PubChem BioAssay AID2629 (Broad Institute, 2010)
Screen size: about 320,000 compounds; about 1,900 (0.59%) were called active. What follows is part of a selection rich in actives, with near analogues and random picks from the rest. Values without a mark were called inactive. Rule as the data show it: active = inhibition mostly above about 10% (no sharp cut-off); inactive = mostly below about 6.7%.

target: Protein LANA1 (Human herpesvirus 8 type P (isolate GK18)) (UniProt Q9QR71); experiment: blockers of LANA interaction with H2A/H2B – biochemical, FP readout, HTS, primary screen (AID 2629); settings: cell-free LANA-H2A/H2B peptide, fluorescence polarization, stronger effect = higher value, concentration not given here
Sequence (Q9QR71 whole entry, looked up): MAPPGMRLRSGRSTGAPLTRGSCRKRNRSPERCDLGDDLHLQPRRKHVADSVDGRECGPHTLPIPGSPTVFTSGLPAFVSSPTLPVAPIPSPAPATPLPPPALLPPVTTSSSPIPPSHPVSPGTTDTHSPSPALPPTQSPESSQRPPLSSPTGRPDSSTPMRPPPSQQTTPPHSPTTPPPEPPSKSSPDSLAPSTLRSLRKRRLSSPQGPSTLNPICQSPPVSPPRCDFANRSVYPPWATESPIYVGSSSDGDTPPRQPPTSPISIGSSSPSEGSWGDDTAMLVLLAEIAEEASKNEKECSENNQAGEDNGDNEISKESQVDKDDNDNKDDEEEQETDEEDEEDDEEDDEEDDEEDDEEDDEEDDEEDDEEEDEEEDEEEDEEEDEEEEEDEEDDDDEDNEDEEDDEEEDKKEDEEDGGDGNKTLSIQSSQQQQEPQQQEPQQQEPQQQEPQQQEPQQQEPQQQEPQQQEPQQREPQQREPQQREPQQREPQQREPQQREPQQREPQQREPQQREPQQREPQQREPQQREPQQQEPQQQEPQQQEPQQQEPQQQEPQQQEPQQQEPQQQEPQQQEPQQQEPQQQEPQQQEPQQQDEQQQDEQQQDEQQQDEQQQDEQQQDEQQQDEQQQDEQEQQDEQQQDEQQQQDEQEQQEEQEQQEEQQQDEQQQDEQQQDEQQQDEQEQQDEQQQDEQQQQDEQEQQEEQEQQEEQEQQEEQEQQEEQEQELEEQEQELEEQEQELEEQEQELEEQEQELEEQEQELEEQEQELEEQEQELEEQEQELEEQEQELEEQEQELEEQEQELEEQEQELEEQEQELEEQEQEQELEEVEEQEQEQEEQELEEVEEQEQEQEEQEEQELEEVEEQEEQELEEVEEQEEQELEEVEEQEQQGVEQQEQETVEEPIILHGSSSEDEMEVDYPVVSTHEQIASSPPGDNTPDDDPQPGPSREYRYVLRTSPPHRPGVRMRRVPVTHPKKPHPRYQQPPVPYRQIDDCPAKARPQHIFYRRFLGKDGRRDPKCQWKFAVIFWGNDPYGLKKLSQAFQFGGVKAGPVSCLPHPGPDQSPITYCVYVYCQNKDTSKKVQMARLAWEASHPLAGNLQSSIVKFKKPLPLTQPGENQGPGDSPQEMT

In order of rising inhibition:
1. COc1ccc(N2C(=O)c3cccc4cccc(c34)C2=O)nn1  -111%
2. CC1(C(=O)O)CCC(C(=O)Nc2ccc(Cl)c(Cl)c2)C1(C)C (stereo unspecified)  -7.06%
3. CN(Cc1ccccc1)C(=O)C1CCCN(c2ncnc3c2nc2n3CCCCC2)C1 (stereo unspecified)  -6.07%
4. CC1=C(C(=O)OCc2ccccc2)C(c2ccco2)n2ncnc2N1 (stereo unspecified)  -3.53%
5. Cc1ccc2cc(CCNC(=O)c3ccc4c(c3)OCO4)c(=O)[nH]c2c1  -1.83%
6. O=C(Nc1ccccc1F)c1ccc2c(c1)OCO2  -1.38%
7. Cc1ccc2cccc(OCCCOc3ccccc3CO)c2n1  -1.05%
8. CCOc1ccc(C2=CC(c3ccccc3)n3ncnc3N2)cc1 (stereo unspecified)  -0.926%
9. CC(C)C[C@H]1CN=C(Nc2ccccc2)N1CC1CCCCC1  -0.894%
10. C=CCSc1nc2c(c(=O)[nH]c(=O)n2C)n1Cc1ccccc1  -0.531%
11. COc1ccc(OCCn2ccnc2C)cc1  -0.22%
12. C[N+](C)(CCCCCC[N+](C)(C)CCCN1C(=O)c2cccc3cccc(c23)C1=O)CCCN1C(=O)c2cccc3cccc(c23)C1=O  0.475%
13. Cc1nn(-c2cc(Cl)ccc2N)c(=O)c2ccccc12  0.97%
14. O=C(O)c1ccc2c3c(cccc13)C(=O)N(OS(=O)(=O)c1ccccc1)C2=O  1.71%
15. COC(=O)CSc1nc2ccccc2c(=O)n1Cc1ccccc1  2.39%
16. CCC(=O)Nc1nnc(S(=O)(=O)N2CCCc3ccccc32)s1  3.1%
17. COC(=O)C1=C(C(=O)OC)C2(OC1c1ccc(Br)cc1)C(=O)c1ccccc1C2=O (stereo unspecified)  3.44%
18. CS(=O)(=O)N(Cc1ccccc1Cl)c1ccc(C(=O)NCc2cccnc2)cc1  3.45%
19. CN1CCN(S(=O)(=O)c2ccc(Nc3ccc(F)cc3)nc2)CC1  3.84%
20. O=C(/C=C/c1ccc([N+](=O)[O-])cc1)NCCSCc1ccco1  5.42%
21. O=C(c1ccccc1)c1cccn1CC(=O)N1CCN(c2ccc(F)cc2)CC1  5.58%

For `O=C(NCCc1ccc(C(F)(F)F)cc1)c1ccc2c(c1)OCO2`, the inhibition was 16.2% (active).
With `Cc1cc2nc3c(=O)n(Cc4ccccc4)c(=O)[nH]c3nc2cc1N` the inhibition was 27.2% (active).
In the case of `CN1C(=O)c2cccc3c(N)ccc(c23)C1=O`, the inhibition is reported as 25.3% (active).
With `Cc1nn(C)cc1N1C(=O)c2cccc3c(N)ccc(c23)C1=O` the inhibition was 101% (active).
In the case of `Brc1ccc(C2=CC(c3ccco3)n3ncnc3N2)cc1` (stereo unspecified), the inhibition is reported as 35% (active).
